# Test results from PubChem BioAssay (EPA / NIEHS).
# The source made the active and inactive calls. How the source made its calls: active means hit-call score of the fitted dose curve at least 0.9, where 1 is the maximum; inactive means score below 0.9.
# Assays:
# [1] = APR_HepG2_CellCycleArrest_24hr: Apredica 24-hour HepG2 Assay for Cell Cycle Arrest (AID 2282905); details: imaging, actives raise or lower the signal;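 further: cell cycle arrest scored as ratio of 2N to 4N nuclear DNA content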
# Procedure, shortened: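 Readout: Hoechst 33342 nuclear DNA content by high-content fluorescent imaging, six images/well, 20x. Human HepG2 liver cells, 24 hr compound exposure, 0.39–200 uM, final DMSO 0.5% v/v. Gain or loss fitted relative to DMSO baseline.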
# [2] = APR_HepG2_NuclearSize_24hr: Apredica 24-hour HepG2 Assay for Nuclear Size (AID 2282907); details: high-content imaging, actives raise or lower the signal
# Procedure, shortened: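 Read-out: nuclear diameter from Hoechst 33342 (2 ug/mL) imaging of fixed HepG2 cells, 20x, six fields/well. Compounds ran at 0.39–200 uM for 24 hr, 0.5% DMSO final. Gain or loss was fitted bidirectionally relative to the DMSO baseline.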
# [3] = APR_HepG2_CellLoss_24hr: Apredica 24-hour HepG2 Assay for Cell Loss (AID 2282908); details: high-content imaging;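 on AC50: fit in both directions so a hit may be cell loss or gain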
# Procedure, shortened: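 Read-out: Hoechst 33342-stained nuclei counted by automated fluorescence imaging after formaldehyde fixation and Triton permeabilization. Ten concentrations, 0.39 to 200 uM, duplicate wells, 0.5% DMSO final. Gain or loss of signal fitted relative to DMSO baseline.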
# [4] = APR_HepG2_MicrotubuleCSK_24hr: Apredica 24-hour HepG2 Assay for Microtubule CSK Stabilty (AID 2282909); details: HepG2 microtubule cytoskeleton imaging, actives raise or lower the signal
# Procedure, shortened: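 Read-out: alpha-tubulin immunofluorescence intensity by automated high-content imaging of fixed HepG2 cells after 24 h compound treatment. Ten concentrations, 0.39 to 200 uM, in duplicate; DMSO 0.5% v/v. Taxol positive control; DMSO-normalized bidirectional curve fitting.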
# [5] = APR_HepG2_MitoticArrest_24hr: Apredica 24-hour HepG2 Assay for Mitotic Arrest (AID 2282910); details: high-content imaging, actives raise or lower the signal
# Procedure, shortened: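 HepG2, 24 hr dosing, 0.39–200 uM, 0.5% DMSO final. Formaldehyde-fixed, Triton-permeabilised, anti-phospho-histone H3 plus Hoechst. ArrayScan imaging at 20x; bidirectional fit vs DMSO baseline.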
# [6] = APR_HepG2_MitoMass_24hr: Apredica 24-hour HepG2 Assay for Mitochondrial Mass (AID 2282912); details: high-content imaging, actives raise or lower the signal
# Procedure, shortened: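 HepG2, 24 hr dosing, 10 concentrations 0.39–200 uM in duplicate, DMSO 0.5% final. MitoTracker Red CMXRos 250 nM, 30 min pre-fix; 3.7% formaldehyde fix. Imaging-based fluorescence intensity; gain/loss fit vs DMSO baseline.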
# [7] = APR_HepG2_p53Act_24hr: Apredica 24-hour HepG2 Assay for p53 Activation (AID 2282913); details: high-content imaging, actives raise or lower the signal;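 further: p53 protein immunofluorescence averaged per cell in HepG2 with Hoechst nuclei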
# Procedure, shortened: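 Automated fluorescence imaging quantifies p53 immunostaining in HepG2 cells after a 24 hr exposure (0.39–200 uM, duplicate, 0.5% DMSO). Nuclei are located by Hoechst 33342 staining.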
# [8] = APR_HepG2_CellCycleArrest_72hr: Apredica 72-hour HepG2 Assay for Cell Cycle Arrest (AID 2282914); details: high-content imaging, actives raise or lower the signal
# Procedure, shortened: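 Cell cycle arrest in HepG2 was scored from nuclear DNA content after 72 hr compound treatment (0.39–200 uM). Activity, either gain or loss, was fitted against the DMSO baseline.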
# [9] = APR_HepG2_CellLoss_72hr: Apredica 72-hour HepG2 Assay for Cell Loss (AID 2282915); details: high-content imaging
# Procedure, shortened: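 HepG2 cells exposed 72 h to compound at 0.39–200 uM (10 concentrations, duplicate) in 0.5% DMSO. Fixed with 3.7% formaldehyde and Hoechst 33342-stained. Imaged at 20x; nuclear count gives cell number, fitted bidirectionally versus DMSO.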
# [10] = APR_HepG2_MitoMembPot_72hr: Apredica 72-hour HepG2 Assay for Mitochondrial Membrane Potential (AID 2282917); details: imaging, actives raise or lower the signal
# Procedure, shortened: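 HepG2 cells dosed 72 hr with compound at 0.39–200 uM in duplicate, 0.5% v/v DMSO final. Mitochondria stained with 250 nM MitoTracker Red CMXRos for 30 min before formaldehyde fixation, imaged by high-content fluorescence; bidirectional fit versus DMSO.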
# [11] = APR_HepG2_MitoticArrest_72hr: Apredica 72-hour HepG2 Assay for Mitotic Arrest (AID 2282918); details: high-content imaging, actives raise or lower the signal
# Procedure, shortened: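 Mitotic arrest in HepG2 is scored from phospho-histone H3 staining after 72 hr dosing across 0.39–200 uM, with DMSO at 0.5% v/v. Nuclei are identified by Hoechst 33342 and fluorescence intensity is quantified per cell.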
# [12] = APR_HepG2_MicrotubuleCSK_72hr: Apredica 72-hour HepG2 Assay for Microtubule CSK Stabilty (AID 2282919); details: HepG2 microtubule cytoskeleton, high-content imaging, actives raise or lower the signal
# Procedure, shortened: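 HepG2, 72 hr cmpd exposure, 0.39–200 uM (10 pts, duplicate), 0.5% DMSO. 3.7% formaldehyde fix, 0.5% Triton perm, anti-alpha-tubulin/Cy5 plus Hoechst. HCS fluorescence intensity; bidirectional fit vs DMSO baseline; taxol as positive control.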
# [13] = APR_HepG2_P-H2AX_24hr: Apredica 24-hour HepG2 Assay for H2AX Phosphorylation (AID 2282920); details: high-content imaging, actives raise or lower the signal
# Procedure, shortened: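 Signal comes from a FITC-labeled secondary detecting phospho-histone H2A.x in fixed HepG2 cells, quantified by automated imaging at 20x. Dosing ran 24 hr across 0.39–200 uM with 0.5% v/v DMSO.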
# [14] = APR_HepG2_StressKinase_72hr: Apredica 72-hour HepG2 Assay for Stress Kinase (AID 2282921); details: HepG2 stress kinase (phospho-c-Jun) imaging, actives raise or lower the signal
# Procedure, shortened: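 Phospho-c-Jun immunofluorescence measured by high-content imaging at 20x, six fields per well; bidirectional curve fitting against DMSO as baseline. Dosing: 0.39–200 uM, 72 h, 0.5% DMSO final.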
# [15] = APR_HepG2_StressKinase_24hr: Apredica 24-hour HepG2 Assay for Stress Kinase (AID 2282922); details: HepG2 stress kinase (phospho-c-Jun) imaging, actives raise or lower the signal
# Procedure, shortened: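 Read-out: phospho-c-Jun immunofluorescence (Cy3 secondary) quantified by high-content imaging at 20x, nuclei defined by Hoechst 33342. Human HepG2 liver cells dosed 24 hr, 0.39–200 uM, DMSO 0.5% v/v; gain or loss of signal fitted relative to DMSO.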
# [16] = APR_HepG2_MitoMass_72hr: Apredica 72-hour HepG2 Assay for Mitochondrial Mass (AID 2282924); details: high-content imaging, actives raise or lower the signal;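 further: MitoTracker Red CMXRos stain intensity per cell imaged as mitochondrial mass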
# Procedure, shortened: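 Read-out: MitoTracker Red fluorescence intensity from automated imaging (20x, six fields per well) in human HepG2 liver cells. Dosing ran 72 hr, 0.39–200 uM, 0.5% DMSO; bidirectional curve fitting versus DMSO baseline.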
# [17] = APR_HepG2_NuclearSize_72hr: Apredica 72-hour HepG2 Assay for Nuclear Size (AID 2282925); details: high-content imaging, actives raise or lower the signal
# Procedure, shortened: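 Read-out: nuclear diameter from Hoechst 33342 images (ArrayScan, 20x, six fields/well), via cell-cycle image analysis. HepG2 were dosed 0.39–200 uM for 72 hr in 0.5% DMSO. Bidirectional fit relative to DMSO.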
# [18] = APR_HepG2_P-H2AX_72hr: Apredica 72-hour HepG2 Assay for H2AX Phosphorylation (AID 2282916); details: imaging, actives raise or lower the signal;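 further: phospho-histone H2A.x immunostain intensity per cell marking DNA damage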
# Procedure, shortened: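 Readout: phospho-H2A.x immunofluorescence (FITC secondary) plus Hoechst nuclear stain, high-content imaging at 20x, six fields/well. HepG2, 72 hr compound exposure, 0.39–200 uM, final DMSO 0.5% v/v. Gain or loss fitted relative to DMSO baseline.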
structure (smiles),measurement,setting,value
S=c1[nH]c2ccccc2s1,outcome,[1],inactive
same,outcome,[2],inactive
same,outcome,[3],inactive
same,outcome,[4],inactive
same,outcome,[5],inactive
same,outcome,[6],inactive
same,outcome,[7],inactive
same,outcome,[8],inactive
same,outcome,[9],inactive
same,AC50,[10],97.3 µM (active)
same,outcome,[11],inactive
same,outcome,[12],inactive
same,outcome,[13],inactive
same,outcome,[14],inactive
same,outcome,[15],inactive
same,outcome,[16],inactive
same,outcome,[17],inactive
CS(=O)(=O)c1ccc([C@@H](C[C@H]2CCC(=O)C2)C(=O)Nc2cnccn2)cc1Cl,outcome,[1],inactive
same,outcome,[2],inactive
same,outcome,[3],inactive
same,outcome,[4],inactive
same,outcome,[5],inactive
same,outcome,[6],inactive
same,outcome,[7],inactive
same,outcome,[8],inactive
same,outcome,[9],inactive
same,outcome,[10],inactive
same,outcome,[11],inactive
same,outcome,[12],inactive
same,outcome,[13],inactive
same,outcome,[14],inactive
same,outcome,[15],inactive
same,AC50,[16],43.7 µM (active)
same,outcome,[17],inactive
O=Cc1ccccc1C=O,outcome,[1],inactive
same,outcome,[2],inactive
same,outcome,[3],inactive
same,outcome,[4],inactive
same,outcome,[5],inactive
same,outcome,[6],inactive
same,outcome,[8],inactive
same,outcome,[9],inactive
same,outcome,[18],inactive
same,outcome,[10],inactive
same,outcome,[11],inactive
same,outcome,[12],inactive
same,outcome,[13],inactive
same,outcome,[14],inactive
same,outcome,[15],inactive
same,outcome,[16],inactive
same,outcome,[17],inactive
CC(=O)OC1CC(C)OC(C)O1 (stereo not drawn),outcome,[1],inactive
same,outcome,[2],inactive
same,outcome,[3],inactive
same,outcome,[4],inactive
same,outcome,[5],inactive
same,outcome,[6],inactive
same,outcome,[8],inactive
same,outcome,[9],inactive
same,outcome,[18],inactive
same,outcome,[10],inactive
same,outcome,[11],inactive
same,outcome,[12],inactive
same,outcome,[13],inactive
same,outcome,[14],inactive
same,outcome,[15],inactive
same,outcome,[16],inactive
same,outcome,[17],inactive
Cc1c(C)c2c(c(C)c1O)CCC(C)(COc1ccc(CC3SC(=O)NC3=O)cc1)O2 (stereo not drawn),AC50,[1],75.7 µM (active)
same,outcome,[2],inactive
same,AC50,[3],88.2 µM (active)
same,AC50,[4],122 µM (active)
same,outcome,[5],inactive
same,outcome,[6],inactive
same,outcome,[7],inactive
same,outcome,[8],inactive
same,AC50,[9],83.8 µM (active)
same,AC50,[10],135 µM (active)
same,AC50,[11],54.3 µM (active)
same,outcome,[12],inactive
same,outcome,[13],inactive
same,AC50,[14],78.4 µM (active)
same,outcome,[15],inactive
same,AC50,[16],61.8 µM (active)
same,outcome,[17],inactive
O=C(Oc1ccccc1)c1cccc(C(=O)Oc2ccccc2)c1,outcome,[1],inactive
same,outcome,[2],inactive
same,outcome,[3],inactive
same,outcome,[4],inactive
same,outcome,[5],inactive
same,outcome,[6],inactive
same,outcome,[8],inactive
same,AC50,[9],113 µM (active)
same,outcome,[18],inactive
same,outcome,[10],inactive
same,outcome,[11],inactive
same,outcome,[12],inactive
same,outcome,[13],inactive
same,outcome,[14],inactive
same,outcome,[15],inactive
same,outcome,[16],inactive
same,outcome,[17],inactive
O=NO,outcome,[1],inactive
same,outcome,[2],inactive
same,outcome,[3],inactive
same,outcome,[4],inactive
same,outcome,[5],inactive
same,outcome,[6],inactive
same,outcome,[8],inactive
same,outcome,[9],inactive
same,outcome,[18],inactive
same,outcome,[10],inactive
same,outcome,[11],inactive
same,outcome,[12],inactive
same,outcome,[13],inactive
same,outcome,[14],inactive
same,outcome,[15],inactive
same,outcome,[16],inactive
same,outcome,[17],inactive
NC(=Nc1ccccc1)Nc1ccccc1,AC50,[1],8.86 µM (active)
same,outcome,[2],inactive
same,outcome,[3],inactive
same,outcome,[4],inactive
same,AC50,[5],21.7 µM (active)
same,outcome,[6],inactive
same,outcome,[7],inactive
same,outcome,[8],inactive
same,AC50,[9],18.1 µM (active)
same,outcome,[10],inactive
same,AC50,[11],22.8 µM (active)
same,AC50,[12],34 µM (active)
same,outcome,[13],inactive
same,AC50,[14],10.3 µM (active)
same,outcome,[15],inactive
same,outcome,[16],inactive
same,outcome,[17],inactive
CC(=O)CC(c1ccccc1)c1c(O)c2ccccc2oc1=O (stereo not drawn),outcome,[1],inactive
same,outcome,[2],inactive
same,outcome,[3],inactive
same,outcome,[4],inactive
same,outcome,[5],inactive
same,outcome,[6],inactive
same,outcome,[8],inactive
same,outcome,[9],inactive
same,outcome,[18],inactive
same,outcome,[10],inactive
same,outcome,[11],inactive
same,outcome,[12],inactive
same,outcome,[13],inactive
same,outcome,[14],inactive
same,outcome,[15],inactive
same,outcome,[16],inactive
same,outcome,[17],inactive
